Experimental data published in PubChem BioAssay (EPA / NIEHS).
Active and inactive are the calls of the source. Rule for the calls: active = hit-call score of the fitted dose curve at least 0.9, where 1 is the maximum; inactive = score below 0.9.

Legend:
Conditions in all cases: mRNA level, 48 h; actives raise or lower the signal
CYP2E1 (gene 1571) = test: LTEA_HepaRG_CYP2E1: Life Technologies and Expression Analysis (LTEA) Assay for CYP2E1 using HepaRG (AID 2283485)
How it was run: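 Readout is qRT-PCR of CYP2E1 mRNA, normalized to three housekeeping genes and fitted bidirectionally against 0.5% DMSO. HepaRG cells were dosed 48 h at eight concentrations, highest 100 uM with half-log dilutions.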

CYP4A11 (gene 1579) = test: LTEA_HepaRG_CYP4A11: Life Technologies and Expression Analysis (LTEA) Assay for CYP4A11 using HepaRG (AID 2283486)
How it was run: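 Readout is CYP4A11 transcript level by qRT-PCR, normalized to three housekeeping genes and fitted bidirectionally against 0.5% DMSO. Human HepaRG cells were treated 48 h, in duplicate, with an 8-point half-log series topping at 100 uM.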

[1] = read-out: Cytochrome P450 3A4 (Homo sapiens) (UniProt P08684); test: LTEA_HepaRG_CYP3A4: Life Technologies and Expression Analysis (LTEA) Assay for CYP3A4 using HepaRG (AID 2283487)
How it was run: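 CYP3A4 transcript measured by TaqMan qRT-PCR and normalized to three housekeeping genes after 48 h chemical exposure of human HepaRG cells. Top concentration 100 uM, half-log steps, 0.5% DMSO vehicle; gain or loss fitted against DMSO baseline.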

[2] = read-out: DNA damage-inducible transcript 3 (DDIT3), DDIT3 (gene 1649); test: LTEA_HepaRG_DDIT3: Life Technologies and Expression Analysis (LTEA) Assay for DNA damage-inducible transcript 3 (DDIT3) using HepaRG (AID 2283488)
How it was run: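 Cells are human HepaRG liver cells treated for 48 h with eight half-log concentrations up to 100 uM in 0.5% DMSO. Transcript levels come from qRT-PCR normalized to three housekeeping genes, with activity fitted in both directions relative to vehicle.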

[3] = read-out: Pro-epidermal growth factor (Homo sapiens) (UniProt P01133); test: LTEA_HepaRG_EGF: Life Technologies and Expression Analysis (LTEA) Assay for Epidermal growth factor (EGF) using HepaRG (AID 2283489)
How it was run: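 EGF transcript measured by Fluidigm TaqMan qRT-PCR with three housekeeping genes for normalization, 48 h after dosing HepaRG cultures in duplicate (top 100 uM, half-log steps, 0.5% DMSO vehicle). Gain or loss relative to DMSO fitted.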

[4] = read-out: Early growth response protein 1 (EGR1) transcription factor, EGR1 (gene 1958); test: LTEA_HepaRG_EGR1: Life Technologies and Expression Analysis (LTEA) Assay for Early growth response protein 1 (EGR1) transcription factor using HepaRG (AID 2283490)
How it was run: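 EGR1 transcript levels quantified by qRT-PCR (Fluidigm arrays) against three housekeeping genes after 48 h chemical exposure of HepaRG cells. Eight-point half-log series topping at 100 uM, 0.5% DMSO vehicle, analyzed for gain or loss.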

[5] = read-out: Ezrin (EZR), EZR (gene 7430); test: LTEA_HepaRG_EZR: Life Technologies and Expression Analysis (LTEA) Assay for Ezrin (EZR) using HepaRG (AID 2283491)
How it was run: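 HepaRG, 48 h chemical exposure, 8-pt half-log series from 100 uM, 0.5% DMSO vehicle, duplicates. Read-out: EZR mRNA by TaqMan qRT-PCR (Fluidigm array), housekeeping-normalized; bidirectional curve fit vs DMSO baseline.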

[6] = read-out: Cytochrome P450 3A7 (Homo sapiens) (UniProt P24462); test: LTEA_HepaRG_CYP3A7: Life Technologies and Expression Analysis (LTEA) Assay for CYP3A7 using HepaRG (AID 2283492)
How it was run: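 CYP3A7 transcript measured by qRT-PCR (ACTB, GAPDH, POLR2A normalization) after 48 h chemical exposure of HepaRG cells in duplicate. Eight half-log concentrations, maximum 100 uM, 0.5% DMSO vehicle; bidirectional curve fitting against DMSO baseline.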

CYP3A5 (gene 1577) = test: LTEA_HepaRG_CYP3A5: Life Technologies and Expression Analysis (LTEA) Assay for CYP3A5 using HepaRG (AID 2283493)
How it was run: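 Human HepaRG hepatic cells receive 48 h chemical treatment at eight concentrations (half-log steps from 100 uM) in 0.5% DMSO. Expression of CYP3A5 is quantified by Fluidigm qRT-PCR and normalized to three reference genes.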

[7] = read-out: Fatty Acid-Binding Protein 1 (FABP1), FABP1 (gene 2168); test: LTEA_HepaRG_FABP1: Life Technologies and Expression Analysis (LTEA) Assay for Fatty Acid-Binding Protein 1 (FABP1) using HepaRG (AID 2283494)
How it was run: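 FABP1 expression by TaqMan qRT-PCR, normalised to three housekeeping genes, in HepaRG cells after 48 h chemical treatment. Eight-point half-log series topping at 100 uM in 0.5% DMSO, duplicates; gain or loss fitted relative to vehicle.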

[8] = read-out: Cytochrome P450 4A22 (Homo sapiens) (UniProt Q5TCH4); test: LTEA_HepaRG_CYP4A22: Life Technologies and Expression Analysis (LTEA) Assay for Cytochrome P450 4A22 (CYP4A22) using HepaRG (AID 2283495)
How it was run: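 Gene expression measured by qRT-PCR against three housekeeping genes (ACTB, GAPDH, POLR2A), with gain or loss fitted relative to 0.5% DMSO vehicle. HepaRG cultures received 48 h chemical treatment, top concentration 100 uM, half-log steps, duplicate wells.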

[9] = read-out: Cytochrome P450 7A1 (Homo sapiens) (UniProt P22680); test: LTEA_HepaRG_CYP7A1: Life Technologies and Expression Analysis (LTEA) Assay for Cytochrome P450 7A1 (CYP7A1) using HepaRG (AID 2283496)
How it was run: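 HepaRG, 48 h exposure, 8-pt half-log series from 100 uM, 0.5% DMSO vehicle, duplicates. Readout: TaqMan qRT-PCR mRNA vs three housekeeping genes; bidirectional curve fit against DMSO baseline.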

[10] = read-out: Glutathione S-Transferase (GSTA2), GSTA2 (gene 2939); test: LTEA_HepaRG_GSTA2: Life Technologies and Expression Analysis (LTEA) Assay for Glutathione S-Transferase (GSTA2) using HepaRG (AID 2283497)
How it was run: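 GSTA2 transcript levels came from Fluidigm TaqMan qRT-PCR normalized to three housekeeping genes, fitted in both directions against DMSO. HepaRG cultures received chemicals for 48 h in serum-free induction medium (0.5% DMSO), 8 half-log concentrations up to 100 uM, duplicate.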

[11] = read-out: Glutamate-cysteine ligase catalytic (GCLC), GCLC (gene 2729); test: LTEA_HepaRG_GCLC: Life Technologies and Expression Analysis (LTEA) Assay for Glutamate-cysteine ligase catalytic (GCLC) using HepaRG (AID 2283498)
How it was run: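 Expression by TaqMan qRT-PCR, normalized to three housekeeping genes (ACTB, GAPDH, POLR2A), with up- or down-regulation fitted against DMSO. HepaRG cells dosed in duplicate for 48 h with 8 half-log concentrations up to 100 uM, vehicle 0.5% DMSO.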

[12] = read-out: growth arrest and DNA damage 45 (GADD45G), GADD45G (gene 10912); test: LTEA_HepaRG_GADD45G: Life Technologies and Expression Analysis (LTEA) Assay for growth arrest and DNA damage 45 (GADD45G) using HepaRG (AID 2283499)
How it was run: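 GADD45G transcript level by qRT-PCR (housekeeping-normalized: ACTB, GAPDH, POLR2A) after 48 h chemical treatment of a single HepaRG lot in serum-free induction medium; eight-point half-log series up to 100 uM in 0.5% DMSO, duplicates, up- or down-regulation scored.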

[13] = read-out: Glutamate-cysteine ligase regulatory (GCLM), GCLM (gene 2730); test: LTEA_HepaRG_GCLM: Life Technologies and Expression Analysis (LTEA) Assay for Glutamate-cysteine ligase regulatory (GCLM) using HepaRG (AID 2283500)
How it was run: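 Endpoint is GCLM transcript level by qRT-PCR, normalized to three housekeeping genes, after 48 h chemical exposure of human HepaRG cells (0.5% DMSO vehicle, top 100 uM, half-log dilutions). Fitting was bidirectional relative to DMSO.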

[14] = read-out: Heat shock 70 kDa protein 1 (HSPA1A), gene 3303; test: LTEA_HepaRG_HSPA1A: Life Technologies and Expression Analysis (LTEA) Assay for Heat shock 70 kDa protein 1 (HSPA1A) using HepaRG (AID 2283502)
How it was run: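 Cells were plated and cultured for 48 h, then switched to serum-free induction medium. Chemicals were added at eight half-log concentrations up to 100 uM for 48 h. RNA was then isolated and HSPA1A measured by qRT-PCR with bidirectional curve fitting against DMSO.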

[15] = read-out: Hypoxia-inducible factor 1-alpha (Homo sapiens) (UniProt Q16665); test: LTEA_HepaRG_HIF1A: Life Technologies and Expression Analysis (LTEA) Assay for Hypoxia-inducible factor 1 (HIF1A) Trancription factor using HepaRG (AID 2283503)
How it was run: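 HIF1A transcript level read by qRT-PCR (ACTB, GAPDH, POLR2A normalization) after 48 h chemical exposure of HepaRG cultures. Eight half-log concentrations, top 100 uM, 0.5% DMSO vehicle, duplicates; bidirectional curve fit against DMSO baseline.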

[16] = read-out: 3-Hydroxy-3-Methylglutaryl-CoA Synthase 2 (HMGCS2), HMGCS2 (gene 3158); test: LTEA_HepaRG_HMGCS2: Life Technologies and Expression Analysis (LTEA) Assay for 3-Hydroxy-3-Methylglutaryl-CoA Synthase 2 (HMGCS2) using HepaRG (AID 2283504)
How it was run: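 Readout is HMGCS2 transcript by qRT-PCR, housekeeping-normalised (ACTB/GAPDH/POLR2A) and fitted bidirectionally against 0.5% DMSO. Differentiated HepaRG cells received chemicals 48 h, duplicate wells, eight half-log concentrations topping at 100 uM.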

[17] = read-out: Glutathione S-transferase M3 (GSTM3), GSTM3 (gene 2947); test: LTEA_HepaRG_GSTM3: Life Technologies and Expression Analysis (LTEA) Assay for Glutathione S-transferase M3 (GSTM3) using HepaRG (AID 2283501)
How it was run: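 GSTM3 transcript levels came from Fluidigm TaqMan qRT-PCR normalized to three housekeeping genes, fitted in both directions against DMSO. HepaRG cultures received chemicals for 48 h in serum-free induction medium (0.5% DMSO), 8 half-log concentrations up to 100 uM, duplicate.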

Measured: outcome

Cytochrome P450 3A7 (Homo sapiens), sequence (P24462 whole entry, looked up): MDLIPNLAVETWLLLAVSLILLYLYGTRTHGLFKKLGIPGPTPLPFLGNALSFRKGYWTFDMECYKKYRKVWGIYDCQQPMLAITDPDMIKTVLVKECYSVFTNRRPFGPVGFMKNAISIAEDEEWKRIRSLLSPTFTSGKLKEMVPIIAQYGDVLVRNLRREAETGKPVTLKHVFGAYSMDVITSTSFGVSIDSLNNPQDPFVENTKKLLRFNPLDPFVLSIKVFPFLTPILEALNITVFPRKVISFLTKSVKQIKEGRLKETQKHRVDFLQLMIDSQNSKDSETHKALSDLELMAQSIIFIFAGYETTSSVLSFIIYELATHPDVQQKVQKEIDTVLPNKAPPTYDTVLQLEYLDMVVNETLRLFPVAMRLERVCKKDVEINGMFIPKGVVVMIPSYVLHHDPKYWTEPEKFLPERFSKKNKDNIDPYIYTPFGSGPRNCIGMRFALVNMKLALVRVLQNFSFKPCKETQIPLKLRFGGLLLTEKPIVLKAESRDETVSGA
Cytochrome P450 3A4 (Homo sapiens), sequence (P08684 whole entry, looked up): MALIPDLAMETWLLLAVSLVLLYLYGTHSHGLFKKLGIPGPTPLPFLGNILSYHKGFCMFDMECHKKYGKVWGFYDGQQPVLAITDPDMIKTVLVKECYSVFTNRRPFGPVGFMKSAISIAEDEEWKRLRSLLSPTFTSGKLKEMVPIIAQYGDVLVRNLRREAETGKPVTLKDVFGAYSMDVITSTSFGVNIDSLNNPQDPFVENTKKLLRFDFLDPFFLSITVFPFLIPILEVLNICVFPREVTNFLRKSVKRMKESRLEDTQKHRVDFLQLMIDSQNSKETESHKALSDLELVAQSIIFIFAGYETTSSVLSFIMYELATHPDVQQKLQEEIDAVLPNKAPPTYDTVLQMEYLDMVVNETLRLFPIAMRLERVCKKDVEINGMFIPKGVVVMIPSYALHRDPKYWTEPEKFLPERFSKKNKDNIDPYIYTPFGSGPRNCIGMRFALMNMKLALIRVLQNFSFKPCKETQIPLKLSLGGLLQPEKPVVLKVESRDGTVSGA
Hypoxia-inducible factor 1-alpha (Homo sapiens), sequence (Q16665 whole entry, looked up): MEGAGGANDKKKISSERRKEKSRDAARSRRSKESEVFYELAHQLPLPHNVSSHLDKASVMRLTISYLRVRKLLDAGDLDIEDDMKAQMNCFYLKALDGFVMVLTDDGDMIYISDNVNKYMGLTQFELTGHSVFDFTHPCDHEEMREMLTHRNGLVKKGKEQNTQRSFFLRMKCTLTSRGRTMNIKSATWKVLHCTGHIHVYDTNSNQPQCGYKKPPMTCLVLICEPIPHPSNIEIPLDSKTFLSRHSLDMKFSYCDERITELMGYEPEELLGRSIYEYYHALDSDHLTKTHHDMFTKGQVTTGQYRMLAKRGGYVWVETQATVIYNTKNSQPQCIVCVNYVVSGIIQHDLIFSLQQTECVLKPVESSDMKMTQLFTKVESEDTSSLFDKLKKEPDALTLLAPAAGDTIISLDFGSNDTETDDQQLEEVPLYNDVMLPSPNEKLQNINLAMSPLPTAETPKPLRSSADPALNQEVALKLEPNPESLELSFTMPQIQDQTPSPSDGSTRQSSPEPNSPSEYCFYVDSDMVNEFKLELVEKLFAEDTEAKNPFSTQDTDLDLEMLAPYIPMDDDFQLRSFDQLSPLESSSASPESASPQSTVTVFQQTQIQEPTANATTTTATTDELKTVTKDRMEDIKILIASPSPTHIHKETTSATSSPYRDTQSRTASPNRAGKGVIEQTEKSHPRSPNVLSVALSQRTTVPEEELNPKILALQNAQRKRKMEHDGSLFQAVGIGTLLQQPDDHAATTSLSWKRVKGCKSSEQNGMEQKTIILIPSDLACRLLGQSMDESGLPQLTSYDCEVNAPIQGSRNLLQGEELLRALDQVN

OC[C@H]1O[C@@](CO)(O[C@H]2O[C@H](CO)[C@@H](O)[C@H](O)[C@H]2O)[C@@H](O)[C@@H]1O
not listed: [17]
inactive: all other assays above

COS(C)(=O)=O
inactive: all assays above

CNC(C)=O
inactive: all assays above

CCc1ccc(O)c(C(C)(C)C)c1
not listed: [13] | [17]
inactive: all other assays above
